# Data as given in PubChem BioAssay (NCI).
# Compounds without any hit were thinned out: in the full panel of roughly 83,000, 20% have a hit.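 Activity criterion: percent growth below 10, measured after cells in 96-well plates were exposed to a single compound concentration for 48 hours.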 Unmarked numbers belong to inactive results. Active and inactive are the calls of the source.
# Test system: HL-60(TB) leukemia
# Experiment: NCI-60 one-dose screen, 48 h (100 = growth as untreated, 0 = no growth, -100 = all killed)
# Conditions: 10 µM unless noted
row,Compound,growth
1,C#CCN=C[C@]12CC[C@@H](C(=C)C)[C@@H]1[C@H]1CC[C@@H]3[C@@]4(C)CCC(=O)C(C)(C)[C@@H]4CC[C@@]3(C)[C@]1(C)CC2,-14.3% (active)
2,CC(C)OP(=O)(CCC(=O)c1c[nH]c2ccccc12)OC(C)C,92.2%
3,CC1(C)C(O)NC(Cl)=C(C#N)C1(C#N)C#N (centres undefined),114%
4,Cc1cc(CO)c(O)c(CO)c1,80.5%
